SMILES strings stand for the structures. The panel holds about 83,000 compounds, 20% with a hit somewhere; the sample as a whole holds those more often.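 Values shown are percent growth following 48 h exposure of cells in 96-well plates to a single concentration of compound; below 10 was considered active.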 Calls of active or inactive are those of the source.

In this test the test system is HL-60(TB) leukemia. The test can be described thus: NCI-60 one-dose screen, 48 h (100 = growth as untreated, 0 = no growth, -100 = all killed). The settings on record: 10 µM unless noted.
For `CC1(C)CC[C@]2(CN)CC[C@]3(C)C(=CC[C@@H]4[C@@]5(C)CCCNC(C)(C)[C@@H]5CC[C@]43C)[C@H]2C1`, the growth was 87% (inactive).

On to `Cc1ccc2c(c1)C13C(=C2Br)CCCN1C(=O)c1ccccc13` (stereo not given), for which the growth is 68.2% (inactive).

Regarding `C=C1CC[C@H]2[C@@](C)(CCC3OC(c4ccc(OCc5cn(C6CC(OC(C)=O)C(OC(C)=O)C(COC(C)=O)O6)nn5)cc4)OC[C@]32C)[C@@H]1/C=C/C1=CCOC1=O` (stereo not given in full), the growth was 56.2% (inactive).

As for `NC(N)=Nc1ccc(Nc2cccc(Nc3ccc(Cl)c(C(F)(F)F)c3)c2)cn1`, the growth was -40.5% (active).

As for `Clc1cccc(/C=N/Nc2nc(N/N=C/c3cccc(Cl)c3)nc(N3CCOCC3)n2)c1`, the growth was -9.74% (active).

For `O=C(/C=C1\C=CN(CCCCF)c2ccccc21)n1ccc2ccccc21`, the growth was 121% (inactive).

Consider `O=C1[C@@H]2Cc3c([nH]c4ccccc34)[C@@H](c3ccc(Cl)cc3)N2C(=O)CN1C1CCN(Cc2c(F)cccc2F)CC1`, for which the growth was 0.352% (active).

Regarding `CCOC(=O)c1c(Nc2ccccc2)nn2c(N)c(C#N)c(-c3ccc(OC)cc3)nc12`, the growth was 112% (inactive).

Turning to `C[C@H](CCC(=O)NCc1ccc(C(=O)Nc2ccccc2N)cc1)[C@H]1CC[C@H]2[C@@H]3[C@@H](O)C[C@@H]4C[C@H](O)CC[C@]4(C)[C@H]3CC[C@]12C`, the growth was 0.73% (active).

As to `Nc1ncc(-c2ccc3ncnc(N4CCc5cc(F)c(F)cc54)c3c2)cn1`, the growth is 37.1% (inactive).

Consider `O=C1C[C@@H](c2ccccc2)Oc2c(Cc3ccccc3O)c(O)c(Cc3cc(Cc4cc(Cc5ccccc5O)ccc4O)ccc3O)c(O)c21`, for which the growth was 95.1% (inactive).

In the case of `C#C[C@]1(O)CC[C@H]2[C@@H]3CC=C4c5sc(Nc6cc(Cl)ccc6OC)nc5CC[C@]4(C)[C@H]3CC[C@@]21C`, the growth was 5.48% (active).

In the case of `CCc1cccc2c3c(sc12)C(c1ccc(F)cc1)C(C#N)=C(/N=C/c1ccc(Cl)cc1)O3` (stereo not given), the growth was 7.08% (active).

On to `O=C1Nc2ccc(F)cc2/C1=C\C(=O)c1ccc(NS(=O)(=O)c2ccccc2)cc1`, for which the growth is 33.1% (inactive).

As for `Cc1[nH]nc2ccc(-c3nc4cnc(N5CCN(C)CC5)cn4c3Nc3ccc(F)cc3Br)cc12`, the growth is -29.6% (active).

As to `Oc1ccc(CSc2nnc(-c3ccccc3)o2)c2cccnc12`, the growth is 7.7% (active).

As for `C=C=COc1cccc(/C(N)=N/C(N)=N/c2nc3ccccc3s2)c1`, the growth is 97.8% (inactive).

Consider `CN1CCN(CCCCCC(=O)Nc2nc(-c3cccc(NS(=O)(=O)c4cccc5c(N(C)C)cccc45)c3)cs2)CC1`, for which the growth is 75.1% (inactive).

For the molecule `COc1cc(/C=N\NC(=O)c2ccc3nc(-c4ccc(Br)cc4)[nH]c3c2)cc(OC)c1OC`, the growth is 27% (inactive).

For `Oc1ccc(CSc2nnc(-c3ccccc3)n2-c2ccccc2)c2cccnc12`, the growth was 7.9% (active).

As to `CCN(CC)CCN1C(=O)c2c(c3c4cc(Br)ccc4[nH]c3c3ccc4ccccc4c23)C1=O`, the growth is -35% (active).

For `N#Cc1cn(Cc2ccc(Cl)cc2Cl)c(C(=O)c2ccc(Br)cc2)c1N`, the growth was 96.6% (inactive).

For `O=c1/c(=C\c2ccc(-c3ccccc3)o2)sc2nc(-c3ccccc3)nn12`, the growth is 107% (inactive).

On to `CN1CCN(c2ccc3c(c2)nc(NNC(=O)c2ccncn2)c2cccn23)CC1`, for which the growth was 10.4% (inactive).

`C(=N\Nc1nc(N/N=C/c2ccc3c(c2)OCO3)nc(N2CCCCC2)n1)/c1ccc2c(c1)OCO2`: the growth is 60.4% (inactive).

As to `Cc1csc(/N=C(N)/N=C(\N)c2cccc(C#N)c2)n1`, the growth is 70.8% (inactive).

In the case of `CCOC(=O)C1=C(C)NC(C)=C(C(=O)OC(C)C)C1c1cccc(C#N)c1` (stereo not given), the growth is 93.1% (inactive).

`COc1ccc(-c2nc3ccc(-c4nnc(SCC(=O)Nc5ccc(C(=O)/C=C/c6ccc(Cl)cc6)cc5)o4)cc3[nH]2)cc1`: the growth is 94.1% (inactive).

With `CC1OC(O[C@@H]2[C@H](O)C(CO)OC(O[C@H]3COC(O[C@H]4CC[C@]5(C)[C@H]6CC[C@]78OC[C@@]9(CC[C@](C)(C=O)C[C@H]97)C(=O)C[C@@]8(C)[C@]6(C)CC[C@H]5C4(C)C)[C@@H](O)[C@@H]3O)[C@H]2OC2OC[C@@H](O)[C@@H](O)[C@@H]2O)[C@@H](O)[C@@H](O)[C@H]1O` (stereo not given in full), the growth was 101% (inactive).

For `N#Cc1cccc(CN2CCc3ncn(Cc4ccc(Cl)cc4)c(=O)c3C2)c1`, the growth was 13.5% (inactive).

On to `O=S(=O)(NCCNc1nccc(-n2cnc3ccccc32)n1)c1ccc(Br)cc1`, for which the growth was 114% (inactive).

On to `COc1cc(-c2nn(C(C)(C)C)cc2-c2ccnc(NCCCNS(=O)(=O)c3ccc(Cl)cc3)n2)ccc1Cl`, for which the growth was 64.9% (inactive).

With `CCN1CCN(S(=O)(=O)c2oc(-c3ccc(Cl)cc3)nc2C#N)CC1`, the growth is 7.25% (active).

As for `CS(=O)(=O)c1ccc(-c2nc3ccccn3c2/C=N/Nc2nc(-c3ccc(Cl)cc3)cs2)cc1`, the growth is 99.2% (inactive).

On to `C=CCn1c(SCC(=O)Nc2ccc(OC)cc2)nnc1-c1ccc(Cl)cc1`, for which the growth is 78% (inactive).

On to `CSc1ccc(/C(=N/N=C(N)N)c2ccc(F)cc2)cc1`, for which the growth is -31.7% (active).

Take `CC1OC(O[C@@H]2C(O)C(CO)OC(O[C@H]3COC(O[C@H]4CC[C@]5(C)[C@H]6CC[C@]78OC[C@@]9(CC[C@](C)(C=O)C[C@H]97)[C@H](O)C[C@@]8(C)[C@]6(C)CC[C@H]5C4(C)C)[C@@H](OC4OC(CO)[C@@H](O)[C@@H](O)[C@@H]4O)[C@@H]3O)[C@H]2OC2OC[C@@H](O)[C@@H](O)[C@@H]2O)[C@@H](O)[C@@H](O)[C@H]1O` (stereo not given in full): the growth is -60.5% (active).

Consider `COC(=O)[C@@]1(C)CC[C@]2(C)CC[C@]3(C)C(=CC(=O)[C@@H]4[C@@]5(C)Cc6c(n(CC#CCN7CCN(C)CC7)c7ccccc67)C(C)(C)[C@@H]5CC[C@]43C)[C@@H]2C1`, for which the growth was 3.4% (active).

As to `O=C(CCn1cc[n+](CC(=O)c2ccc(-c3ccccc3)cc2)c1)Nc1cccc2cccnc12`, the growth was 13.9% (inactive).

Consider `C#CCOc1ccccc1C(OC(=O)c1ccccc1)C(=O)NC(C)(C)C(C)(C)C` (stereo not given), for which the growth is 95.1% (inactive).

For the origin of these results see PubChem BioAssay (NCI).
